“And” between values parts separate entries of the source, which are not always exact repeats. Equal values may be shown once. Results filed as inconclusive are left out. Where a call stands in place of a potency, no number is given. The source holds several records for some structures; these can differ, active in one and inactive in another. The source made the active and inactive calls. The call rests on the fitted dose curve; in most records, active means well fitted cell-killing curve with a large enough effect in the repeat runs; inconclusive means weak or mixed curves, or effect the other way; inactive means no such curve, though single readings can be large or run the other way. Residues, ends and D or L forms follow the SMILES beside them.
Test: qHTS assay to identify small molecule antagonists of the sonic hedgehog signaling (Shh) pathway - cell viability counter screen (AID 1259367); further: nearly all actives have a fitted effect of over 55% in size
Conditions: NIH/3T3 Gli1-Luc viability, CellTiter-Fluor, 24 h; series mostly up to 92.4 µM
Excerpt: National Center for Advancing Translational Sciences [NCATS]
NIH Chemical Genomics Center [NCGC]
U.S. Environmental Protection Agency [EPA]
National Institutes of Environmental Health Sciences [NIEHS]
National Toxicology Program [NTP]
U.S. Food and Drug Administration [FDA]
The sonic hedgehog (Shh) pathway is essential for normal embryonic development. Dysregulation of the Shh pathway can cause severe developmental defects in organs. Therefore chemicals that interfere with the pathway are potential developmental toxicants. A cell line designated 3T3Gli1-Luc (DMB/OARSA/CFSAN/FDA, Laurel, MD), a NIH/3T3 derived clone containing stably integrated Gli1-Luc reporter is used to detect chemical interference of the Shh pathway, by changes in the expression of the firefly Luc gene under the control of the Gli1 transcriptional response element. This cell line was used to screen Tox21 libraries for identifying and prioritizing the potential developmental toxicants that interfere Shh pathway. Conditioned medium-stimulated mode was used to screen for chemicals inhibiting Shh signaling. The cytotoxicity of the compounds was tested in parallel by measuring the cell viability using CellTiter-Fluor assay system (Promega, Madison, WI) in the same wells.
Tox21 Assay Protocol Summary:
3T3 Gli1-Luc cells were dispensed at 2,000 per well in 5uL of culture medium into white solid bottom 1536-well plates (Greiner Bio-One, Monroe, NC) using a Multidrop Combi (Thermo Scientific, Waltham, MA) dispenser. The assay plates were incubated at 37 C and 5% CO2 for 4hr, and then 23nL of compounds dissolved in DMSO and positive control were transferred using a Pintool station (Wako, San Diego, CA). The compound transfer was followed by the addition of 1ul conditioned medium or assay buffer using two separate tips of Flying Reagent Dispenser (FRD, Aurora Discovery, San Diego, CA). The assay plates were incubated at 37C and 5% CO2 for 24hr. For viability read, after 23hr of compound treatment, 1uL of CellTiter-Fluor reagent (Promega Corporation, Madison, WI) was added to each well of the assay plates using Flying Reagent Dispenser (FRD, Aurora Discovery, San Diego, CA) and incubated the assay plates at 37C for 1hr. The fluorescence signal was quantified using a ViewLux plate reader (Perkin Elmer, Shelton, CT).
Potency means the concentration at half of the fitted maximal effect.

| SMILES | Potency |
| --- | --- |
| O=C1CN(/N=C/c2ccc([N+](=O)[O-])o2)C(=O)N1 | 48.4 µM (active) and 38.6 µM (active) |
| CCCC(CCC)C(=O)O | inactive |
| Cc1ccc(C)c(OCCCC(C)(C)C(=O)O)c1 | inactive |
| CCCCOC(=O)CC(CC(=O)OCCCC)(OC(C)=O)C(=O)OCCCC | inactive |
| Cc1cc(=O)[nH]c(=S)[nH]1 | inactive |
| NNC(=O)c1ccncc1 | inactive |
| O=S(=O)(O)NC1CCCCC1 | inactive |
| Nc1ccc(S(=O)(=O)Nc2nccs2)cc1 | inactive |
| CCCN(CCC)S(=O)(=O)c1ccc(C(=O)O)cc1 | inactive |
| O=C(O)c1cccc([N+](=O)[O-])c1 | inactive |
| Cc1ccccc1C(OCCN(C)C)c1ccccc1 (stereo not given) | inactive |
| Cc1cn([C@H]2C[C@H](N=[N+]=[N-])[C@@H](CO)O2)c(=O)[nH]c1=O | 70.5 µM (active) and inactive |
| CC(=O)NS(=O)(=O)c1ccc(N)cc1 | inactive |
| COC(=O)[C@H](Cc1ccccc1)NC(=O)[C@@H](N)CC(=O)O (H-Asp-Phe-OMe) | inactive |
| CC(C)(Oc1ccc(C2CC2(Cl)Cl)cc1)C(=O)O (stereo not given) | inactive |
| O=C(O)c1[nH]n(-c2ccc(S(=O)(=O)O)cc2)c(=O)c1N=Nc1ccc(S(=O)(=O)O)cc1 | 30.7 µM (active) and 25.5 µM (active) |
| CCCCCCCCCCCCCCCC(=O)O | inactive |
| CC1(C)[C@@H]2CC[C@@]1(C)C(=O)C2 | inactive |
| O=c1ccc2ccccc2o1 | inactive |
| CC(=O)OCC(COC(C)=O)OC(C)=O | inactive |

| SMILES | Potency |
| --- | --- |
| O=C(O)CCC(=O)O | inactive |
| CC(O)C(=O)O (stereo not given) | inactive |
| NC(=O)NC1NC(=O)NC1=O (stereo not given) | inactive |
| Nc1ccn([C@H]2CC[C@@H](CO)O2)c(=O)n1 | inactive |
| O=C(O)CS | inactive |
| O=S(=O)(O)c1ccc2cc(O)ccc2c1 | inactive |
| O=C(c1ccccc1)C(O)c1ccccc1 (stereo not given) | inactive |
| Cc1cc(=O)n(-c2ccccc2)n1C | inactive |
| NC(=O)c1cnccn1 | inactive |
| NC(N)=O | 16.3 µM (active) and inactive |
| CCCCC1C(=O)N(c2ccccc2)N(c2ccccc2)C1=O | inactive |
| CC(O)CO (stereo not given) | inactive |
| CC(O)CN(CCN(CC(C)O)CC(C)O)CC(C)O (stereo not given) | inactive |
| O=NO | inactive |
| COc1ccc2[nH]cc(CCNC(C)=O)c2c1 | inactive |
| CCOc1ccc(NC(=O)CC(C)O)cc1 (stereo not given) | inactive |
| O=C(O)CCCCC(=O)O | inactive |
| O=C(O)CCCCCCCC(=O)O | inactive |
| OCCc1ccccc1 | inactive |
| Oc1ccc(/C=C/c2cc(O)cc(O)c2)cc1 | 30.9 µM (active) and 27.3 µM (active) |

— PubChem BioAssay (Tox21)
